Experimental data: PubChem BioAssay
The source made the active and inactive calls.

Key:
[1] = system: Plasmodium falciparum Sir2 (PF13_0152, Sir2A); experiment: Plasmodium falciparum Sir2A binding compounds – biochemical, small-molecule microarray, 635 nm fluorescence, primary screen (AID 1098); conditions: fluorescence 635 nm, higher = more signal;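 further: score merges spot fluorescence intensity with its signal-to-noise ratio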
[2] = probe aDKK1 binding to arrayed compounds – biochemical, biotinylated probe, 635/667 nm fluorescence, primary screen (AID 1099); conditions: small-molecule microarray, higher = more signal;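 further: score merges 667nm spot fluorescence with signal to noise across triplicate slides; reference of the scale not given here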
[3] = probe aCHRDL2 binding to arrayed compounds – biochemical, biotinylated probe, 635/667 nm fluorescence, primary screen (AID 1100); conditions: small-molecule microarray, higher = more signal
[4] = change in splice reporter luminescence, either direction, cell-based, HEK293, spliceosome inhibition project, primary screen (AID 1101); conditions: HEK293 splicing luciferase reporter, 24 h, higher = more signal, called active from +8 up or from −8 down;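 further: HEK293 cells carrying a splicing-competent luciferase reporter gene; test concentration not given here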
[5] = biological target: Fibroblast growth factor 10 (Homo sapiens) (UniProt O15520); experiment: compounds binding fibroblast growth factor 10 – biochemical, small-molecule microarray, 635 nm fluorescence, primary screen (AID 1102); conditions: FGF10 binding, fluorescence 635 nm, higher = more signal
Sequence of Fibroblast growth factor 10 (Homo sapiens) (O15520 whole entry, looked up): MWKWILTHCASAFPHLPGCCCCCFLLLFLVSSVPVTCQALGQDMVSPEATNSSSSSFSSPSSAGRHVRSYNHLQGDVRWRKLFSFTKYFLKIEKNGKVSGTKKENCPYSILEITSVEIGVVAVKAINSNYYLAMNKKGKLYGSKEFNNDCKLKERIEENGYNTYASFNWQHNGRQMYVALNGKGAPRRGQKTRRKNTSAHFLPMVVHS

[6] = system: glycogen synthase kinase-3 (GSK3A per assay name; protocol says GSK3B); experiment: compounds binding glycogen synthase kinase-3 – biochemical, small-molecule microarray, 635 nm fluorescence, GSK3A, primary screen (AID 1103); conditions: fluorescence 635 nm, higher = more signal; further: the record names both GSK3A and GSK3B
[7] = biological target: Epidermal growth factor receptor (Homo sapiens) (UniProt P00533); experiment: compounds binding epidermal growth factor receptor – biochemical, small-molecule microarray, 635 nm fluorescence, primary screen (AID 1104); conditions: EGFR binding, higher = more signal;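 further: score merges 667 nm emission intensity with spot signal to noise over triplicate slides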
Sequence of Epidermal growth factor receptor (Homo sapiens) (P00533 whole entry, looked up): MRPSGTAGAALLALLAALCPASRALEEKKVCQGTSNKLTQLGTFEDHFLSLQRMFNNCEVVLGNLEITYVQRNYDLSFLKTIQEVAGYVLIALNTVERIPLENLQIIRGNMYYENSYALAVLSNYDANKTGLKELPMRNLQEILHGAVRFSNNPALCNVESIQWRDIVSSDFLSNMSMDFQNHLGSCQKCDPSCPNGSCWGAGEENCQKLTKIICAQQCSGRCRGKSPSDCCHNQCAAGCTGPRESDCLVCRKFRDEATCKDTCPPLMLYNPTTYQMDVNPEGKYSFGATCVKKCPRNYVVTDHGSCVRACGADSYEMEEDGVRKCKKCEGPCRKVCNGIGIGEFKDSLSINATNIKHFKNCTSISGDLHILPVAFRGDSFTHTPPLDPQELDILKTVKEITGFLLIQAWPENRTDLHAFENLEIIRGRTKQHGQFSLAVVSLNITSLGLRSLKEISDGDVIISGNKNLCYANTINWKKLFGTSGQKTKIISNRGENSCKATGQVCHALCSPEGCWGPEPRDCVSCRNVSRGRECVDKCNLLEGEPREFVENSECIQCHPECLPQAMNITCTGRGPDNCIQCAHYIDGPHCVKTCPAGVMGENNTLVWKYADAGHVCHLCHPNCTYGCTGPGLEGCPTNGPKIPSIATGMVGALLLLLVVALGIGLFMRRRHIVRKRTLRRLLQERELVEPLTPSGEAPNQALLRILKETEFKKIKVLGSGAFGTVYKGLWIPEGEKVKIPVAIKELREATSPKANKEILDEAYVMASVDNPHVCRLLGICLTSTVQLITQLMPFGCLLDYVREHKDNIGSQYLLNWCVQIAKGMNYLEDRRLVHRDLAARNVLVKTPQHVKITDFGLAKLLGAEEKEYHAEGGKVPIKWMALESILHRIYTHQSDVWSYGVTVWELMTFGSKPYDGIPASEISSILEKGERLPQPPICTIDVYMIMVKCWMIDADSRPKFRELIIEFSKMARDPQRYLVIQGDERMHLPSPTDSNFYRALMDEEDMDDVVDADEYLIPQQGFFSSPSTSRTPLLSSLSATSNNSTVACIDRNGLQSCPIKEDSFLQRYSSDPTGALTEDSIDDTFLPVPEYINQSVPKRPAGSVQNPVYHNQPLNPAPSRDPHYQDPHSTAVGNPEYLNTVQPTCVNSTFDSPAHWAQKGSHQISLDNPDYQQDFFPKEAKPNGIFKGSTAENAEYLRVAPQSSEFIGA

[8] = biological target: Follistatin-related protein 3 (Homo sapiens) (UniProt O95633); experiment: compounds binding follistatin-related protein 3 – biochemical, small-molecule microarray, 635 nm fluorescence, primary screen (AID 1105); conditions: FSTL3 binding, higher = more signal;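 further: score merges emission near 667 nm and signal to noise per printed spot across three slides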
Sequence of Follistatin-related protein 3 (Homo sapiens) (O95633 whole entry, looked up): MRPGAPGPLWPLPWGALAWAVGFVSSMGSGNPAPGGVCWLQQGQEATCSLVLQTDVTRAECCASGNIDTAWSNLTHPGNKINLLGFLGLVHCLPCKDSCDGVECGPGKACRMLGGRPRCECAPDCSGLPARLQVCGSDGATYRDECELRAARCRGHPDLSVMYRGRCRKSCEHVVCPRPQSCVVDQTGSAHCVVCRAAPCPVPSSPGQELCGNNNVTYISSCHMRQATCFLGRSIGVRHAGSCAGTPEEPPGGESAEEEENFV

[9] = biological target: Dickkopf-related protein 1 (Homo sapiens) (UniProt O94907); experiment: small molecules binding DKK1 protein – biochemical, small-molecule microarray, 635 nm fluorescence scan, primary screen (AID 1106); conditions: higher = more signal;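 further: score merges emission near 667 nm with signal to noise over three replicate slides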
Sequence of Dickkopf-related protein 1 (Homo sapiens) (O94907 whole entry, looked up): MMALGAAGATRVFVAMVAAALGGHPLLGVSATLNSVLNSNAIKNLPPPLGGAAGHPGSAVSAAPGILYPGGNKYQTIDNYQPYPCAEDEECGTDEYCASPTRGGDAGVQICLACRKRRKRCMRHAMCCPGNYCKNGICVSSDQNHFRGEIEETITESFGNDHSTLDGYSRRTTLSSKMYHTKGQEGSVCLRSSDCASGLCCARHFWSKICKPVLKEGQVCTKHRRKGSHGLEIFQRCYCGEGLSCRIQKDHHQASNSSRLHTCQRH

[10] = system: Inhibin beta A chain (activin A); experiment: small molecules binding activin A – biochemical, small-molecule microarray, 635 nm fluorescence scan, primary screen (AID 1107); conditions: INHBA, higher = more signal;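 further: mouse activin A protein probed at 4.33 µg/mL on printed slides; score merges bound-protein fluorescence near 667 nm with spot signal-to-noise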

SMILES	composite z-score [1]	composite z-score [2]	composite z-score [3]	z-score [4]	composite z-score [5]	composite z-score [6]	composite z-score [7]	composite z-score [8]	composite z-score [9]	composite z-score [10]
O=C1O[C@H](c2ccccc2)[C@H](c2ccccc2)N2[C@H]1[C@@H](C(=O)O)[C@]1(C(=O)Nc3ccc(C#CCCO)cc31)[C@H]2c1ccccc1OCCO	0.582	-0.445	0.094	-0.888 (inactive)	0.258	-0.532	-0.329	-0.224	-0.0493	0.671
OCCCC1=CC(c2ccc(CN3CCCC3)cc2)N(Cc2cc3c(cc2Br)OCO3)CC1 (stereo not given)	0.216	0.0738	0.732	0.361 (inactive)	0.477	0.328	0.259	0.809	1.14	1.57
[N-]=[N+]=Nc1ccccc1C[C@]1(C(=O)NCC(O)CO)COC(c2ccc(OCCCO)cc2)=N1 (stereo not given in full)	0.989	0.72	1.18	0.173 (inactive)	-0.582	-0.269	-0.603	-1.14	-0.975	1.16
COc1ccc(CCNC(=O)[C@@]2(Sc3ccc(C)cc3)CC(=O)N(Cc3ccccc3C(F)(F)F)[C@@H]2c2ccc(CO)cc2I)cc1	1.09	-0.0552	1.08	-1.14 (inactive)	-1.06	-0.404	-1.24	-1.64	-1.14	0.67
COCCOC(=O)N1C(=O)[C@@]2(c3cc(C#CC4=CCCCC4)ccc31)[C@H](c1ccccc1OCCO)N1[C@H](c3ccccc3)[C@H](c3ccccc3)OC(=O)[C@H]1[C@@H]2C(=O)N1CCN(c2ncccn2)CC1	0.749	-0.149	-0.513	-1.46 (inactive)	0.751	1.28	0.502	1.06	0.489	0.333
COCCOC(=O)N1C(=O)[C@@]2(c3ccccc31)[C@H](C(=O)NC[C@H](O)c1ccccc1)[C@H]1C(=O)O[C@H](c3ccccc3)[C@H](c3ccccc3)N1[C@@H]2c1ccc(O)cc1	1.54	0.804	0.24	-0.118 (inactive)	1.42	1.32	1.01	1.44	0.827	-0.0795
COc1cc2c(cc1O)C(c1cccs1)N(Cc1cc3c(cc1Br)OCO3)CC2 (stereo not given)	1.5	0.421	0.726	-0.0664 (inactive)	1.47	1.32	0.345	1.13	0.449	0.632
C=CCNC(=O)[C@@H]1[C@H]2C(=O)O[C@H](c3ccccc3)[C@H](c3ccccc3)N2[C@H](c2ccccc2OCCO)[C@@]12C(=O)N(C(=O)OCCOC)c1ccc(C#CC3(O)CCCCCC3)cc12	1.17	0.0347	0.31	-0.692 (inactive)	0.87	1.3	0.598	1.36	0.579	1.13
CC(CO)N1C(=O)[C@]2(C)C3C(=O)OCCC/C=C\[C@H]3OC23C=CCN(c2ccc(Cl)cc2)C(=O)[C@@H]13 (stereo not given in full)	-0.714	-0.0842	0.167	-0.712 (inactive)	-0.39	-0.558	-0.558	-0.798	-0.0396	-0.0439
CCOC(=O)C[C@H]1[C@H](OC(=O)c2ccccc2-c2ccccc2)[C@@H](NC(=O)c2ccc3ccccc3n2)c2cc(OCCCO)ccc2N1C(=O)Cc1ccc(OC)cc1	-0.235	0.0006	-0.302	-0.378 (inactive)	0.463	0.0131	0.238	0.176	0.0349	0.711
CCCCCCc1nc(Cc2cc(OC)c(OC)c(OC)c2)cc2c1[Si](C(C)C)(C(C)C)OC2	0.209	-0.227	-0.623	-0.393 (inactive)	0.124	-0.195	0.192	0.494	0.5	0.881
CC(CO)N1C(=O)[C@@H]2[C@H]3C(=O)OCC=C[C@H]3OC23C=CCN(Cn2nnc4ccccc42)C(=O)[C@@H]13 (stereo not given in full)	0.996	-0.162	0.238	1.12 (inactive)	-0.78	-0.778	-1.29	-1.13	-0.586	0.647
CC(C)[Si](C#C[Si](C(C)C)(C(C)C)C(C)C)(O[C@H](c1ccccc1)c1cn(Cc2ccccc2)nn1)C(C)C	0.144	-0.138	-0.465	0.501 (inactive)	0.279	0.654	0.392	0.628	0.405	0.218
COCCOC(=O)N1C(=O)[C@@]2(c3cc(C#CC4(O)CCCCCC4)ccc31)[C@H](c1ccc(O)cc1)N1[C@H](c3ccccc3)[C@H](c3ccccc3)OC(=O)[C@H]1[C@@H]2C(=O)N1CCN(c2ncccn2)CC1	0.952	0.0005	0.426	0.325 (inactive)	0.425	0.788	0.149	0.476	0.063	-0.275
Cc1ccccc1C(O)C1C=CC2C(=O)NC(=O)C2N1Nc1ccccn1 (stereo not given)	0.105	0.145	0.397	1.55 (inactive)	-0.209	0.0301	0.262	0.056	0.144	0.605
CC(C)NC(=O)[C@@]1(c2ccc([N+](=O)[O-])cc2)CC(=O)N(C2CCCCC2)[C@@H]1c1ccc(CO)cc1	1.49	-0.723	0.0339	0.458 (inactive)	1.23	0.645	0.0344	1.04	0.214	-0.0249
COc1ccc([Si](C)(C)[C@H]2[C@H](CC(=O)N3CCC[C@H]3CO)O[C@@]3(C(=O)N(Cc4ccc(N5CCOC5=O)cc4)c4ccccc43)[C@@H]2C)cc1	1.08	-0.214	-0.246	0.467 (inactive)	1.22	1.14	0.737	1.06	0.672	0.378

SMILES	composite z-score [1]	composite z-score [2]	composite z-score [3]	z-score [4]	composite z-score [5]	composite z-score [6]	composite z-score [7]	composite z-score [8]	composite z-score [9]	composite z-score [10]
COc1ccc([Si](C)(C)[C@@H]2[C@@H](CCO)O[C@]3(C(=O)N(Cc4cccc(NC(=O)[C@H](C)O)c4)c4ccccc43)[C@H]2C)cc1	1.42	1.09	0.0838	-2.89 (inactive)	1.08	1.27	0.0532	0.399	0.244	-0.437
C=C[C@@H](CO)N(Cc1ccc(OC)cc1)S(=O)(=O)c1ccc(Br)cc1	-0.36	0.188	0.681	-1.21 (inactive)	0.0174	0.239	-0.142	-0.0506	-0.0478	0.0176
C=C(/C(=C/C[C@H](OC(=O)c1ccncc1)c1ccc(CO)o1)c1cnc2ccccc2c1)C(C)C	0.614	-0.173	-0.304	0.984 (inactive)	1.41	1.16	0.932	1.46	0.791	1.81
COc1cc(NN2C(C(O)c3ccc(N(C)C)cc3)C=CC3C(=O)N(c4ccccc4)C(=O)C32)cc(OC)c1OC (stereo not given)	0.101	1.16	1.13	-0.859 (inactive)	0.513	0.765	-0.038	0.455	-0.335	1.67
COC(=O)[C@@H]1N=C(c2ccc(OCCCO)cc2)O[C@@H]1c1ccccc1	1.76	0.311	0.725	-2.07 (inactive)	-1.4	-1.33	-0.665	-1.22	-1.71	-0.0285
CCOC(=O)C[C@H]1[C@H](OC(=O)Cc2ccc3c(c2)OCO3)[C@@H](NC(=O)C2CCCCC2)c2cc(OCCCO)ccc2N1C(=O)c1ccccc1	0.0882	-0.173	-0.265	-0.664 (inactive)	0.27	-0.0848	0.073	0.145	0.351	0.193
NCCCCCNC(=O)[C@@H]1C[C@@H]2C(=O)N[C@@H](CCCCN)C(=O)N2[C@@H]1c1ccc(O)cc1	1.57	0.899	0.713	0.498 (inactive)	1.41	1.34	1.13	1.43	1.81	1.32
O[C@@H](Cc1ccccc1)[C@@H](/C=C/C1CC1)N(CC#Cc1ccccc1)Cc1ccccc1Br	-0.0214	-0.107	1.38	-1.39 (inactive)	-1.36	-0.689	-1.29	-1.62	-1.88	0.171
COc1ccc(C#Cc2ccc3c(c2)[C@]2(C(=O)N3)[C@H](c3ccc(OCCO)cc3)N3[C@H](c4ccccc4)[C@H](c4ccccc4)OC(=O)[C@H]3[C@@H]2C(=O)NC[C@H](O)c2ccccc2)cc1	0.614	0.0477	-0.0975	-0.124 (inactive)	0.882	0.72	0.342	1.08	0.301	-0.177
[N-]=[N+]=Nc1ccccc1[C@@H]1OC(c2ccc(OCCCO)cc2)=N[C@]1(Cc1ccccc1)C(=O)O	0.77	0.973	0.0948	-0.689 (inactive)	0.747	0.655	-0.129	0.455	-0.347	1.2
O=C(NCCN1CCOCC1)[C@@H]1c2ccccc2C(=O)N(Cc2ccccc2Cl)[C@H]1c1ccc(CO)cc1	-0.855	-0.633	-0.803	-0.284 (inactive)	-1.16	-0.52	-0.494	0.0801	-0.569	0.823
C=CCOC(=O)[C@@H]1[C@H]2C(=O)O[C@H](c3ccccc3)[C@H](c3ccccc3)N2[C@H](c2ccc(OCCOC(=O)[C@@H]3C[C@@H]4C(=O)N[C@@H](CCCC[N+](C)(C)C)C(=O)N4[C@@H]3c3ccc(O)cc3)cc2)[C@@]12C(=O)Nc1ccc(I)cc12	0.822	-0.178	-0.18	0.527 (inactive)	1.18	1.24	0.49	1.41	0.776	0.192
O=C(O)[C@@H]1C[C@@H]2C(=O)N3CCC[C@H]3C(=O)N2[C@@H]1c1ccc(O)cc1	1.51	0.857	0.11	-2.2 (inactive)	0.196	0.762	0.426	0.987	0.975	0.852
Oc1ccc2cc[n+](Cc3cc4c(cc3Br)OCO4)cc2c1	-1.19	0.144	0.452	-0.95 (inactive)	-0.633	-1.16	-0.243	-0.456	-0.14	0.398
CC[C@@H]1O[Si](C(C)C)(C(C)C)c2c1cc(-c1cc(C)c(OC)c(C)c1)nc2-c1ccc(Oc2ccccc2)cc1	-0.551	0.825	-0.0144	-0.166 (inactive)	0.0008	-0.732	-0.451	-0.452	-0.497	0.135
COC(=O)C1=CC(CCCO)=CC(c2ccc(CN3CCCC3)cc2)N(Cc2cccc(OC(F)(F)F)c2)C=C1C(=O)OC (stereo not given)	1.26	0.752	0.82	-0.656 (inactive)	0.641	0.68	0.121	0.637	-0.271	0.976
